From PubChem
pAkt inh: blocks phosphorylation of Akt | Neuro2A IGF-stimulated pAkt S473 HTRF, 20 min; hits give low values | activity change, % for hits at 50 µM | 360,000 tested, 0.32% active | AID 651550; in the data active means activity change below about -80%; inconclusive means mostly about -51% to -80%; further: on the % scale 0 is the no-effect control and ±100 the full control effect
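Neuro2A cells in DMEM with 0.5% FBS, overnight at 37 deg C, given compound at single 50 µM final, then IGF (6 nM final) for 20 min at 37 deg C. Lysed; phospho-Akt Ser473 by HTRF after 24 h, 665/615 ratio.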
TCR activator: activators of T cell receptors; 330,000 tested, under 10 active; primary human leukocytes, anti-CD3, IL-2 HTRF, 48 h; Potency, µM (series often up to 9.22 µM), inactives show at the top dose activation of IL-2 secretion, usual class: activators; active means well fitted activation curve with a large enough effect; inconclusive means small, poorly fitted or top-dose-only effect, or another doubt; inactive means no such curve, though single readings can be large or run the other way; further: % of control where 0% means no effect
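Primary human leukocytes were stimulated with a-CD3 beads plus compounds for 48 hr without co-stimulation; secreted IL-2 was quantified by HTRF using a-IL-2-K (europium cryptate) and a-IL-2-d2, excited at 320nm with acceptor emission read at 665nm.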
CCT modulator: modulators of cytosolic chaperonin (CCT/TRiC) activity | activity change, % (no concentration beside the values), hits read low | AID 651819 | 360,000 tested, 0.3% active | purified chaperonin ATPase assay, HTRF ADP detection, 30 min; in the data active means activity change below about -30%; further: on the % scale 0 is the no-effect control and ±100 the full control effect
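Enzyme 40 or 20 nM (batch-dependent) in Tris pH 7.4/KCl/MgCl2/DTT; cpd 76 uM single point; ATP 10 uM; 30 min 37 °C; Transcreener ADP HTRF detection, 30 min RT; ratio 665/615.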
TSHR antag: antagonists of human thyroid stimulating hormone receptor | P16473 | AID 504810 | activity change, negative = inhibition, % at 11.5 µM | TSHR-expressing cells, TSH-stimulated cAMP HTRF, 2 h; hits give low values | 330,000 tested, 0.2% active;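 active means activity change below a set negative limit, meaning inhibition stronger than a set level, cut at about -70% in these data; inconclusive means activity change between two set negative limits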; further: on the % scale 0 is the no-effect control and ±100 the full control effect
Target sequence (P16473 whole entry, looked up): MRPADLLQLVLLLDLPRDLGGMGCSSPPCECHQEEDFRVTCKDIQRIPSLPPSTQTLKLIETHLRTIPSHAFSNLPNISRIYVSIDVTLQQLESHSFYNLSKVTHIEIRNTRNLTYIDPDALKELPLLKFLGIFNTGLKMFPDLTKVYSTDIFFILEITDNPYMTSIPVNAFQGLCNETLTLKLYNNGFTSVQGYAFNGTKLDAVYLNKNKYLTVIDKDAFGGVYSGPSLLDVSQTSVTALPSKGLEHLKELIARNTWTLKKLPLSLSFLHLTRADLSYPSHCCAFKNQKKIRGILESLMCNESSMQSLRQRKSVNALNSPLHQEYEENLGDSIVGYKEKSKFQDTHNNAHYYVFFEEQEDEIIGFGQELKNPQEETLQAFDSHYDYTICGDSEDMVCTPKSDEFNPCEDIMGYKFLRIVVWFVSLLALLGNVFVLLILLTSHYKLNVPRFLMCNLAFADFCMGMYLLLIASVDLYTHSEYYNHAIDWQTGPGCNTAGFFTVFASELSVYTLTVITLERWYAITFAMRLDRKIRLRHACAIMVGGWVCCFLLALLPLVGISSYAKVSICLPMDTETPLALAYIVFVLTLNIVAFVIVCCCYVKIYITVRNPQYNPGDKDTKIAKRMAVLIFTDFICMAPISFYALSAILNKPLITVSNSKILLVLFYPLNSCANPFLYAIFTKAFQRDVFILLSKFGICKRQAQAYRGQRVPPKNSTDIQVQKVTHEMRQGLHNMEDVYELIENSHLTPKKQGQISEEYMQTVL
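Inhibition of cAMP made by TSHR-expressing cells under TSH stimulation (4nM final, EC80; 2 h, 37 deg C) is quantified with a one-step lysis HTRF kit, anti-cAMP cryptate versus cAMP-d2.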
* marks the source's active call; other numbers are inactive results; i = inactive; ? = inconclusive; / = no result shown; [ ] = dose if it differs, or a comment. Sampled rows, rich in hits. Any-hit rate of the full collection: about 0.74%.

SMILES	pAkt inh	TCR activator	CCT modulator	TSHR antag
CC(C)c1ccc(-c2c(C#N)c(N)nc(SCC(=O)N3CCCCCC3)c2C#N)cc1	-124%*	5%	0	9
CC[n+]1c(/C=C/N(C)c2ccccc2)n(-c2ccccc2)c2ccc(-c3nc4ccccc4s3)cc21	i	-1%	1	-98*
OCC1(Cc2ccccc2F)CCCN(Cc2c(F)ccc(F)c2F)C1 (stereo not given)	i	/	-5	-19
COc1ccc(-n2cnnc2)cc1	-123%*	1%	2	1
C=C(C)C(=O)Nc1cccc(C2=NOC3(C2)C[C@@H](C(N)=O)N(C(=O)/C=C/CC)C3)c1 (stereo not given in full)	i	6%	-1	-3
CC1CC(C)CN(CCCNC(=O)CN2C(=O)COc3ccc(S(=O)(=O)N4CCOCC4)cc32)C1 (stereo not given)	i	-5%	0	-104*
CN1CCN(Cc2cc(=O)oc3ccc(Cl)cc23)CC1	-104%*	9%	-1	7
CSc1nncc(/C(C)=N/O)n1	i	-1%[46.1 µM]	-57*	21
Cc1nc2nc(C)c(CCC(=O)Nc3ccc4c(c3)OCO4)c(C)n2n1	i	-1%	0	-1
Cc1ccc(CCNC(=O)C2CCN(S(=O)(=O)c3cccc4cccnc34)CC2)cc1	i	5%	-3	-107*
CCOP(=O)(OCC)c1nc(-c2ccc(Br)cc2)oc1N1CCCCC1	i	10%	-2	-19
CS(=O)(=O)c1ccc(C(=O)OCC(=O)NC23CC4CC(CC(C4)C2)C3)cc1[N+](=O)[O-]	i	0%[46.1 µM]	3	-76*
COc1ccc(C(=O)C(=O)N2CCN(c3ccccc3F)CC2)cc1	i	/	/	/
CC(=O)Nc1ccc(SCCCC(=O)c2ccccc2)cc1	i	12%	2	-2
CCCc1ccc(S(=O)(=O)NCc2nnc(SC)n2C)cc1	i	-8%	-2	-2
COc1ccc(CC(=O)Nc2nnc(SCc3ccccc3)s2)cc1S(=O)(=O)N1CCOCC1	-110%*	4%	-3	-19
CCOc1ccc(N(CC(=O)NCc2ccc(F)cc2)C(=O)CCC(=O)Nc2nccs2)cc1	i	3%	0	-95*
O=C(Nc1cc(S(=O)(=O)N2CCOCC2)ccc1N1CCCCC1)c1ccccc1Br	i	7%	-33*	-18
CCCNC(=O)C(Cc1ccccc1F)NC(=O)c1ccc(C#N)cc1 (stereo not given)	i	3%	-1	-11
Cn1c(NCCN2CCCC2)nc2cc(-c3ccsc3)sc2c1=O	i	/	-2	/
CCOC(=O)C[C@@H]1OC[C@H](Cc2ccccc2)N1S(=O)(=O)c1ccc(C)cc1	i	/	/	/
COc1ccc(CCNC(=O)COC(=O)c2cnc(C)cn2)cc1	-109%*	-1%	-2	6
CN1C(=O)CC(N2CCN(CC(=O)N3CCCC3)CC2)C1=O (stereo not given)	-113%*	6%	-1	-8
c1ccc(CC2CCN(c3nc4ccccc4n4nnnc34)CC2)cc1	i	-2%	-32*	24
Cc1noc(C)c1NC(=O)N(C)C[C@H]1Oc2ccc(NC(=O)Cn3cnnn3)cc2C(=O)N([C@H](C)CO)C[C@@H]1C	i	0%	2	-4
SMILES	pAkt inh	TCR activator	CCT modulator	TSHR antag
Cc1nc2ccccc2c(=O)n1NC(=O)Cc1ccc(Br)cc1	-81%*	3%	3	-5
Cc1ccc(C)c(N2CCN(C(=O)CCS(=O)(=O)c3ccc4c(c3)NC(=O)C(C)S4)CC2)c1 (stereo not given)	i	0%	-5	-23
CCOc1ccccc1NC(=O)C1C(c2ccccc2)C1(Cl)Cl (stereo not given)	i	/	1	/
COc1cc(OC)cc(C(=O)NCCCN2CCOCC2)c1	-120%*	-2%[46.1 µM]	0	0
O=S(=O)(/C=C/c1ccccc1)N1CCN(c2ccccc2)CC1	i	0%	-4	-4
CC(NC(=O)C1CCCC1)C1CC2CCC1C2 (stereo not given)	i	-3%[46.1 µM]	-41*	-29
Cc1ccc(C(=O)N2CCN(c3ccccc3)CC2)cc1S(=O)(=O)N1CCCC1	-107%*	-2%	-1	7
COc1cccc(CNc2nc3cc(-c4ccc(C(=O)N5CCN(C)CC5)cc4)sc3c(=O)n2C)c1	i	/	1	/
N#Cc1cc([N+](=O)[O-])c2sc(C(N)=O)[n+]([O-])c2c1	/	/	/	-22
